# CHX counter = counter-screen for Shiga toxin inhibitors: cycloheximide protein synthesis inhibition; cell reporter, cycloheximide protein synthesis inhibition counterscreen; max response, %; hit rate 12% among 300,000; in the data active = max response mostly above about 13%, no sharp cut-off; inactive = mostly below about 14%; note: read at 38.3 µM for the half of the compounds with a filed dose; 0% is about no effect
# RE007 growth inh = less growth of the S. pombe RE007 Vpr strain | hit rate 0.21% among 360,000 | S. pombe RE007 Vpr strain, BacTiter-Glo ATP luminescence, 24 h | Potency, µM (top dose mostly 92.2 µM), inactives show at the top dose activity change, negative = less growth, most hits filed as inhibitors; active = well fitted falling curve with a large enough effect; inconclusive = small, poorly fitted or top-dose-only effect; inactive = no such curve, though single readings can be large or run the other way; note: potency is the fitted concentration of half-maximal effect; % is set by controls: 0 for no effect and ±100 for the full control effect; nearly all actives have a fitted effect of over 50% in size
#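 Fission yeast strain RE007, carrying one chromosomally integrated HIV-1 vpr copy, was seeded at OD 0.01 in PMG+AL medium with 23 nL pinned compound. After 24 h at 30 °C and 99% humidity, viability was read by BacTiter-Glo luminescence.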
# Shiga inhibitor = blocks Shiga toxin action in Vero cells | hit rate 9.2% among 290,000 | inhibition, % at 38.7 µM | Vero cells, Shiga toxin protein synthesis inhibition reporter | AID 2315; in the data active = inhibition mostly above about 28%, no sharp cut-off; inactive = mostly below about 43%; note: 0% is about no effect
# TbPYK inhibitor = inhibitors of Trypanosoma brucei pyruvate kinase. Q57TT1. TbPYK enzyme, Kinase-Glo Plus ATP luminescence, 45 min. Potency, µM (doses to about 76.8 µM), for inactives: top-dose activity, negative = inhibition, actives largely listed as inhibitors. hit rate 0.12% among 410,000. AID 624173; note: potency is the fitted concentration of half-maximal effect; % is set by controls: 0 for no effect and ±100 for the full control effect; nearly all actives have a fitted effect of over 50% in size
#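 Luminescent Kinase-Glo Plus end-point after 45 min room-temperature reaction of T. brucei pyruvate kinase started with 130 uM ADP (final). Buffer TEA 50 mM pH 7.2 with KCl, MgCl2, BSA, Tween-20; titration-based qHTS with fitted concentration-effect curves.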
# LmPK inhibitor = LmPK (Leishmania mexicana) enzyme inhibition; Q27686; purified LmPK, Kinase-Glo ATP luminescence, 1 h; Potency, µM (titrated, usually from 57.5 µM), without a hit: at the top dose activity change, negative = inhibition, most hits filed as inhibitors; hit rate 0.37% among 290,000; AID 1721; note: potency is the fitted concentration of half-maximal effect; % is set by controls: 0 for no effect and ±100 for the full control effect
# Target sequence (Q27686 whole entry, looked up): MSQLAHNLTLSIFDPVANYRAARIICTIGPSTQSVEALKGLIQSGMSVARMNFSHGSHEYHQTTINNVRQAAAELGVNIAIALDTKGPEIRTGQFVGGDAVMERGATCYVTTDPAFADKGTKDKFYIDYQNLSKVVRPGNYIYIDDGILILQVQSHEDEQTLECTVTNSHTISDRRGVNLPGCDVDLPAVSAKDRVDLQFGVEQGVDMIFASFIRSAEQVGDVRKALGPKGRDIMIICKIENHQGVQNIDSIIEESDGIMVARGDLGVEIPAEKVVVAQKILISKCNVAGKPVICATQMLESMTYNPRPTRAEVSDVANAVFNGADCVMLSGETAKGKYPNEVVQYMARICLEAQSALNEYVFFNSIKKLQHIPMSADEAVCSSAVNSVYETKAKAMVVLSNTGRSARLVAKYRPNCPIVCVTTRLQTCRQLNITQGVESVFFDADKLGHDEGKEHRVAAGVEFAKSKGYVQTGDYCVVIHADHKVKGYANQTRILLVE
#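 Screened at intermediate enzyme activity to detect both inhibitors and activators: LmPK at 0.1 nM, with a 0.5 nM enzyme column as activation reference. PEP 0.5 mM, ADP 0.1 mM; ATP detected by luminescence after 1 h.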
# FBPA Giardia inh = inhibitors of Giardia lamblia fructose-1,6-bisphosphate aldolase. Potency, µM (top dose mostly 59.6 µM), without a hit: top-dose activity, negative = inhibition, actives largely listed as inhibitors. purified Giardia FBPA. hit rate 0.71% among 290,000. AID 2451. A8B2U2; note: potency is the fitted concentration of half-maximal effect; % is set by controls: 0 for no effect and ±100 for the full control effect; nearly all actives have a fitted effect of over 55% in size
#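 40 nM FBPA preincubated 10 min at RT with compound (up to 57.5 uM final), then substrate plus GAPDH/TPI/NAD/arsenate coupling and diaphorase/resazurin added. Fluorescence read after 20 min at RT, 525/598 nm.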
# Numbers without * were called inactive; ? = inconclusive; . = no result shown; [ ] = another dose, or the depositor's remark. The full list was thinned out, with hits kept by preference. Unless noted, calls come from the whole dose curve; as a rule, active = well fitted curve in the direction sought with a large enough effect; inconclusive = small, poorly fitted or top-dose-only effect, or another doubt; inactive = no such curve, though single readings can be large; an effect the other way counts as inactive or inconclusive.
SMILES,CHX counter,RE007 growth inh,Shiga inhibitor,TbPYK inhibitor,LmPK inhibitor,FBPA Giardia inh
COC(=O)C(C(=O)OC)C(Cc1cc(F)cc(F)c1F)NC=O (stereo unspecified),.,.,.,.,.,1%
Cc1nc2cnc(Oc3ccccc3)nc2n(CCC#N)c1=O,.,.,.,0%,.,-5%
COc1cc(/C=N/NC(=S)Nc2cccc(S(=O)(=O)N(C)C)c2)cc(OC)c1O,13,8%,-31,3%,1%,-16%
CC1=C(C(=O)OC2CCCCCC2)C(c2c(F)cccc2Cl)CC(=O)N1 (stereo unspecified),.,.,.,1%,.,.
CCc1nn(CC(=O)NCCc2ccc(Cl)cc2)c(=O)c2cc3ccccc3n12,.,.,.,1%,.,.
Cn1c2ccccc2c(=O)c2ccc(C#Cc3ccc(N)cc3)cc21,26*,-9%,20,3%,-5%,8%
CC(=O)c1cccc(S(=O)(=O)NCCc2csc3nc(-c4ccc(F)cc4)nn23)c1,.,.,.,1%,.,.
O=C(N/N=C1/C[C@@H](O)[C@@H](O)[C@@H]2[C@@H]3C(=O)N(c4cccc(Oc5ccccc5)c4)C(=O)[C@H]3CC[C@H]12)OCc1ccccc1,.,.,.,.,.,1%[12.9 µM]
COc1ccccc1CN1CCN(Cc2nc(Cc3ccccc3)no2)CC1,0,-24%,-7,-17%,2%,2%
CCn1cc2c(n1)-c1c(oc(C(=O)Nc3ccc(Br)cc3F)c1C)CC2,.,.,.,-4%,.,.
CCOC(=O)/C(C#N)=C/N=c1ccc(C)cn1C,51*,9%,68*,-7%,3%,-8%
Clc1ccc(CSc2nnc(-c3ccncc3)s2)cc1,4,-16%,-11,1%,-2%,-2%
O=c1oc(-c2ccccc2F)nc2scc(-c3ccccc3)c12,21*,13%,32*,0%,2%,-1%
O=C(CSc1ncn[nH]1)Nc1ccccc1-c1ccccc1,-3,-8%,24,0%,-1%,12%
COc1ccc(NC(=O)Nc2nnc(-c3ccco3)s2)cc1,34*,10%,59*,1%,7%,3%
CC(NC(=O)c1cnc2ccccc2n1)c1ccccc1 (stereo unspecified),23*,11%,41,2%,-1%,-15%
Cc1ccc(N2CC(NC(=O)c3cccc(Cl)c3)CC2=O)cc1C (stereo unspecified),.,.,.,-6%,.,.
COc1ccccc1CNC(=O)Cn1cccc1C(=O)c1ccccc1C,43*,-6%,46*,-5%,-3%,.
CC(C)n1c(/N=C/c2c[nH]c3ccccc23)nc2ccccc21,20*,-11%,45,-11%,1%,-1%
CCCCN(C)CCCNC(=O)CN1C(=O)COc2ccc(S(=O)(=O)N3CCC(C)CC3)cc21,.,.,.,2%,.,.
COc1ccc(-n2ncc(C(=O)N3CCc4ccccc4C3)c2C2CCN(C(=O)OC(C)(C)C)CC2)cc1,.,.,.,-7%[15.4 µM],.,.
Cc1cc(C)nc(N/N=C/c2ccccc2OCc2ccc(Br)cc2)n1,29*,0%,79*,-9%,4%,-9%
CCC(Oc1ccccc1)C(=O)Nc1nc2ccccc2[nH]1 (stereo unspecified),21*,4%,35,1%,-3%,-12%
OCCCCNCc1ccc(OCc2ccccc2)cc1,14*,11%,34,-1%,-3%,-6%
Cc1cccnc1NCc1ccc(O)c2ncccc12,2,-20%,-11,-3%,6%,?
SMILES,CHX counter,RE007 growth inh,Shiga inhibitor,TbPYK inhibitor,LmPK inhibitor,FBPA Giardia inh
Cc1ccc(O)c(CNc2ccccn2)c1,22,7%,101*,-4%,1%,1%
CCCCc1ccc(-n2c(Cc3cccs3)n[nH]c2=S)cc1,-8,11%,-14,7.9µM*,-6%,8%
COc1cc(SC)ccc1C(=O)OCC(=O)NC1CCCCC1,60*,-19%,35,-1%,17%,4%
COc1ccc(CCc2nnc(CCC(=O)NCCc3ncccc3C)o2)cc1,21*,-12%,25,5%,-5%,6%
CC1CCc2c(sc(/N=C/c3cccnc3)c2C(N)=O)C1 (stereo unspecified),16*,-2%,54,-24%,3%,-15%
Cc1ccc(C)c(N2CCN(C(=O)c3c4c(nc5ccccc35)C(=O)N(C3CCCCC3)C4)CC2)c1,.,.,.,-1%,.,.
NNC(=O)c1cc2cc3ccccc3nc2s1,45*,1%,67,2%,-13%,-9%
CCOC(=O)c1csc(N)n1,34*,10%,80*,-7%,-25%,-7%
COc1cc(/C=C2/C(=N)N3C=CSC3=NC2=O)ccc1OCCCOc1ccccc1C,10,3%,54*,-6%,5%,.
O=C(NC(=S)Nc1ccc(Cl)cn1)C(c1ccccc1)c1ccccc1,6,-13%,7,4%,1%,0%
Cc1ccc(C(=O)NC(=S)Nc2ccc(N3CCOCC3)cc2)cc1C,4,-6%,5,2%,3%,-11%
c1ccc(OCCn2cnc3ccccc32)cc1,29*,7%,18,1%,-1%,16%
COc1ccc(S(=O)(=O)c2c(Nc3ccc(F)cc3)sc(C(=O)c3ccc4c(c3)OCO4)c2N)cc1,.,.,.,2%,.,.
Cc1ccc2c(CC(=O)Nc3sccc3C(N)=O)coc2c1,41*,4%,81*,-8%,2%,0%
Cc1cc(Cl)ccc1NC(=O)CN(c1ccccc1Br)S(C)(=O)=O,.,.,.,1%,.,.
Cc1ccc(NC(=O)c2oc3ccccc3c2NC(=O)c2cc3ccccc3o2)cc1,.,.,.,1%,.,.
O=C(CSc1nnc(NC2CCCCC2)s1)Nc1ccc(N2CCOCC2)cc1,21*,6%,41*,7%,-1%,-5%
Cc1cccc(C)c1Nc1c(-c2ccsc2)nc2cccc(C)n12,.,.,.,3%,.,.
Cc1ccc(Cn2cc(-c3ccccc3)nn2)cc1,57*,0%,86*,-3%,-2%,-2%
CC(=O)OC[C@H]1O[C@@H](O/N=C(\C)CCN2CCCc3nc(C)c(C)cc32)[C@H](OC(C)=O)[C@@H](OC(C)=O)[C@H]1OC(C)=O,.,.,.,.,.,0%[12.9 µM]
C=CCNC(=O)c1ccc(NC(=O)C2=CSCCO2)cc1,23*,-9%,30,-20%,-2%,1%
O=C(NCc1ccco1)c1cc2ccc(O)cc2oc1=O,18,35µM*,21,?,14µM*,0%
O=c1c2ccccc2nc(SCc2ccccc2F)n1C1CCCC1,-3,.,-1,-13%,2%,5%
Cc1ccc(/C=N/NC(=O)c2cccs2)s1,52*,-1%,85*,-1%,-11%,-2%
N#CCCn1c(=O)c(-c2cccc(C#N)c2)nc2cnc(N3CCOCC3)nc21,.,.,.,.,.,6%
C/C(=N\NC(=O)c1ccc(CN2CCOCC2)cc1)c1ccc(NC(=O)c2ccccc2)cc1,41*,-16%,63*,-4%,-16%,0%
CC(=O)NC(CCS(C)(=O)=O)C(=O)Nc1ccc2c(c1)OCCO2 (stereo unspecified),11,-2%,42*,4%,0%,0%

# Screening results from PubChem.
